In article PMC7862700, “An all-to-all approach to the identification of sequence-specific readers for epigenetic DNA modifications on cytosine”:

Assays:
Experiment in all cases: DAPPL (digital affinity profiling via proximity ligation, sequencing); 10 mM Tris-HCl pH 7.5, 50 mM NaCl, 1 mM DTT, 4% glycerol, room temperature, 30 min; GST-TFs on glutathione beads, 16-mer random dsDNA library, 0.1% formaldehyde crosslink after washing; high values mean tight binding
FEV = target: T1, FEV (Homo sapiens, UniProt Q99581 1-238); settings: protein: recombinant; tags: N-terminal GST; dsDNA, one strand shown
T1 sequence: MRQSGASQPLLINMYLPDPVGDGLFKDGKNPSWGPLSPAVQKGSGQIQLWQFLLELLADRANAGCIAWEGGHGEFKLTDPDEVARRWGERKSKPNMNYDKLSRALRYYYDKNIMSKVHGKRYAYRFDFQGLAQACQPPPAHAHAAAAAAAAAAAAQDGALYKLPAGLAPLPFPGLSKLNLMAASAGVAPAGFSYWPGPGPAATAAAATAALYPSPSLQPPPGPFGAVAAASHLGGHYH
Method in brief: (§1)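 The binding signal reported is, for every hexamer, its read frequency for a factor over its read frequency for the tag-only sample. Reads came from pools of yeast-expressed, GST-fused human transcription factors on glutathione beads, barcoded with DNA and mixed with that sample, which were incubated with 200 nmole of a random double-stranded 16-mer DNA library in Tris/NaCl/DTT/glycerol buffer at room temperature for 30 min. After washing, the pools were crosslinked with 0.1% formaldehyde, proximity-ligated with BsaI/T4 ligase for 1 h at 37 °C, PCR-amplified and sequenced on an Illumina NextSeq500.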

ETV5 = ETV5 (Homo sapiens, UniProt P41161 1-510); settings: protein: recombinant; tags: N-terminal GST; dsDNA, one strand shown
Method in brief: as §1

HSF1 = HSF1 (Homo sapiens, UniProt Q00613 1-529); settings: protein: recombinant; tags: N-terminal GST; chain copies: 3; dsDNA, one strand shown
Method in brief: as §1

SPIC = target: T2, SPIC (Homo sapiens, UniProt Q8N5J4 1-248); settings: protein: recombinant; tags: N-terminal GST; dsDNA, one strand shown
T2 sequence: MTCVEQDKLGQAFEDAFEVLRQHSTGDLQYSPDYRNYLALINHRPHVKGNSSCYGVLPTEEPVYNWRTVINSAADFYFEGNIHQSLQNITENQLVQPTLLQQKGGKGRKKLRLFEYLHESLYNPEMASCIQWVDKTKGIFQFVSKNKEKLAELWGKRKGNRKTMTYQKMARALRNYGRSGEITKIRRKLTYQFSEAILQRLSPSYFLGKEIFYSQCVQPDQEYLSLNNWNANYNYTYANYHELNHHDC
Method in brief: as §1

ELF4 = ELF4 (Homo sapiens, UniProt Q99607 1-663); settings: protein: recombinant; tags: N-terminal GST; dsDNA, one strand shown
Method in brief: as §1

ELK4 = target: T3, ELK4 (Homo sapiens, UniProt P28324-2 1-405); settings: protein: recombinant; tags: N-terminal GST; dsDNA, one strand shown
T3 sequence: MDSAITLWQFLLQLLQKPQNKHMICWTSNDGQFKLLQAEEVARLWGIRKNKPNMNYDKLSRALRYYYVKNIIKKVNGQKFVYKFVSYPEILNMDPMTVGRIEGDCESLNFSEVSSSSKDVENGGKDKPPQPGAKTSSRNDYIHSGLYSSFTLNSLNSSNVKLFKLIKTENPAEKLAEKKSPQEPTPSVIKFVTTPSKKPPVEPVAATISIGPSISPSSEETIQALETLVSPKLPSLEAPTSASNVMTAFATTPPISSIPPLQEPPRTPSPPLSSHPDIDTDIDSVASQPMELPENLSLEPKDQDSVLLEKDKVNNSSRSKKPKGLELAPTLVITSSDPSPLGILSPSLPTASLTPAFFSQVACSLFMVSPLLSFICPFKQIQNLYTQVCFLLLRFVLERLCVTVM
Method in brief: as §1

ETV2 = target: T4, ETV2 (Homo sapiens, UniProt O00321 1-342); settings: protein: recombinant; tags: N-terminal GST; dsDNA, one strand shown
T4 sequence: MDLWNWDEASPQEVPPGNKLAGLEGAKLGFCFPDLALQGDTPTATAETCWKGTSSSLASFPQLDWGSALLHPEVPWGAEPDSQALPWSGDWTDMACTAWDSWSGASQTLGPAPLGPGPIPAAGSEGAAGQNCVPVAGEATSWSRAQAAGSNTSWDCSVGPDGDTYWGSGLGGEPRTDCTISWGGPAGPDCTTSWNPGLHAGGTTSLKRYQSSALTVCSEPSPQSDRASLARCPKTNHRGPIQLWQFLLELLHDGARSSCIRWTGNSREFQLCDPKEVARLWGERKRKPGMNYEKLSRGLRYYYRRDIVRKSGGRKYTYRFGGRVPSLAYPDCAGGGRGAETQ
Method in brief: as §1

ELF3 = target: T5, ELF3 (Homo sapiens, UniProt P78545 1-371); settings: protein: recombinant; tags: N-terminal GST; dsDNA, one strand shown
T5 sequence: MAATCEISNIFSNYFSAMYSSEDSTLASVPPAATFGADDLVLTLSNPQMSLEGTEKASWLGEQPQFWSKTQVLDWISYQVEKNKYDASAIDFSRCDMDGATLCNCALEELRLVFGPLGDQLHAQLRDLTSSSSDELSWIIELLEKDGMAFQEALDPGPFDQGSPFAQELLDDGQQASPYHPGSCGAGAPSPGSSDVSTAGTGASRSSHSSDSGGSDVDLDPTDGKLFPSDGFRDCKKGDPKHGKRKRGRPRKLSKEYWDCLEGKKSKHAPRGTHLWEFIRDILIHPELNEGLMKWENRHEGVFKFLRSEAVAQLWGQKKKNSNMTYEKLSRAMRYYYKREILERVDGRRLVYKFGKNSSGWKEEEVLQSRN
Method in brief: as §1

ETV1 = ETV1 (Homo sapiens, UniProt P50549 1-477); settings: protein: recombinant; tags: N-terminal GST; dsDNA, one strand shown
Method in brief: as §1

Chain of ETV5 (P41161 whole entry): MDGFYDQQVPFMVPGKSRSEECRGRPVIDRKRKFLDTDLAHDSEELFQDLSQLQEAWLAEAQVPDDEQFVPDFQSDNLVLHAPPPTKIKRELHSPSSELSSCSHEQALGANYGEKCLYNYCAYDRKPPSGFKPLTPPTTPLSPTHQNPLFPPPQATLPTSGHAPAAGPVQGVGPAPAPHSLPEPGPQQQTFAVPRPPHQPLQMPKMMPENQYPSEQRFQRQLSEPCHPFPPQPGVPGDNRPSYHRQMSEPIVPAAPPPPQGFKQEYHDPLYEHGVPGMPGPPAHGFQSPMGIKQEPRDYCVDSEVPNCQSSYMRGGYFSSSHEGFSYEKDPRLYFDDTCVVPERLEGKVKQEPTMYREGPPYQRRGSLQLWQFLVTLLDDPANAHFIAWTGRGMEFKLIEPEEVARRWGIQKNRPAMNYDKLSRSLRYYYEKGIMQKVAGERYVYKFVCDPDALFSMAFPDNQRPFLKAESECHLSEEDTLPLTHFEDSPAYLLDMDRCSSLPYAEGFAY
Chain of HSF1 (Q00613 whole entry): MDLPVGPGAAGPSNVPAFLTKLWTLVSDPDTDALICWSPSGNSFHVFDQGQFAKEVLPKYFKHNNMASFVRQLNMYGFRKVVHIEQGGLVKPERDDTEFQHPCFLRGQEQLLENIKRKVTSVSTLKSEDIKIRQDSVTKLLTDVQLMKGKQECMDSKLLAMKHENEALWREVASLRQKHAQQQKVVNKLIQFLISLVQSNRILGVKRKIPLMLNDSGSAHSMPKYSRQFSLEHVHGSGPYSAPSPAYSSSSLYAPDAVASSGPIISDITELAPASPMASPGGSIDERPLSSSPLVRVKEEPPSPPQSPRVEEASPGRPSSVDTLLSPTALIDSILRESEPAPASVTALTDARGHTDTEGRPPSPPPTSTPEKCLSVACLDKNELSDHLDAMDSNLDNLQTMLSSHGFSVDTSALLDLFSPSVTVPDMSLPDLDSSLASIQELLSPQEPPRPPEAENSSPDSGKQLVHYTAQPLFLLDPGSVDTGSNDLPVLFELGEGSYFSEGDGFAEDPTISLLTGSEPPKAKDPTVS
Chain of ELF4 (Q99607 whole entry): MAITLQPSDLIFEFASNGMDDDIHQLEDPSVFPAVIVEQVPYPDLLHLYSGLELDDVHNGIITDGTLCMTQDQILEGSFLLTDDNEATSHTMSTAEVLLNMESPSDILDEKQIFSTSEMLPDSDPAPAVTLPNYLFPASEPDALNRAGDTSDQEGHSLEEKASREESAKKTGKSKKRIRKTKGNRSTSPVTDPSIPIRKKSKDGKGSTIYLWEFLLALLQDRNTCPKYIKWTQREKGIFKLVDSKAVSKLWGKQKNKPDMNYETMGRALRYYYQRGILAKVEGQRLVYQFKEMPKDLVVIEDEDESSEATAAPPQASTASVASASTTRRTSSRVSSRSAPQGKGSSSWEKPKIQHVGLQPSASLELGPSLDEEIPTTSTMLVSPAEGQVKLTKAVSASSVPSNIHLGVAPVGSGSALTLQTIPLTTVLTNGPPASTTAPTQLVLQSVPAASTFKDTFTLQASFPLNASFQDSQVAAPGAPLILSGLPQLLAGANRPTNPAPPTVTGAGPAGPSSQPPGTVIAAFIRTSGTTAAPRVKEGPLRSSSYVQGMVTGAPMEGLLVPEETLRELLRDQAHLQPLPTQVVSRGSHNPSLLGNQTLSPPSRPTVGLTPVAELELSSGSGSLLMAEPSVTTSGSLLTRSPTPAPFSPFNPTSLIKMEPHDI
Chain of ETV1 (P50549 whole entry): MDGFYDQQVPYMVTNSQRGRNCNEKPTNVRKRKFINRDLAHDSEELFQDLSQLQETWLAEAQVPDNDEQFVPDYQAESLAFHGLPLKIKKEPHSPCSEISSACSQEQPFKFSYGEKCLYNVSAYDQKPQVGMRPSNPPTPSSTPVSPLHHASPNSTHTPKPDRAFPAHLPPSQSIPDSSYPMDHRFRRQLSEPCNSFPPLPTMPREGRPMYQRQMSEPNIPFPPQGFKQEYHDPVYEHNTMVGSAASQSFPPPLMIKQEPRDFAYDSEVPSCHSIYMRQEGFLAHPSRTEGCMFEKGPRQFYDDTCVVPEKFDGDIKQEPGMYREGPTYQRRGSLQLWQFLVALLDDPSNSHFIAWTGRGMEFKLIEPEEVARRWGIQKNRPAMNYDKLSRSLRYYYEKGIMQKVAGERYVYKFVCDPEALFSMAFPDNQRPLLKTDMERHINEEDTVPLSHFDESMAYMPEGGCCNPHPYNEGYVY

TGTACG
binding signal (FEV): 1.2 fold enrichment (6-mer frequency, TF over GST control) | binding signal (ETV5): 1.23 fold enrichment (6-mer frequency, TF over GST control) | binding signal (HSF1): 1.01 fold enrichment (6-mer frequency, TF over GST control) | binding signal (SPIC): 1.23 fold enrichment (6-mer frequency, TF over GST control) | binding signal (ELF4): 1.2 fold enrichment (6-mer frequency, TF over GST control) | binding signal (ELK4): 1.34 fold enrichment (6-mer frequency, TF over GST control) | binding signal (ETV2): 1.13 fold enrichment (6-mer frequency, TF over GST control) | binding signal (ELF3): 1.13 fold enrichment (6-mer frequency, TF over GST control) | binding signal (ETV1): 1.24 fold enrichment (6-mer frequency, TF over GST control)
